PubChem BioAssay AID371 (SRMLSC, 2006)
Hit rate of the full screen: of about 3,300 compounds, about 280 (8.5%) were called active. The list comes from a sample in which actives are over-represented; it also holds similar structures and randomly drawn compounds. A number with no mark means an inactive call.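 The calls were made as follows: active = mean growth inhibition over the two runs of 50% or more; inactive = mean growth inhibition under 50%.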

Assay: A549 NSCLC cell proliferation inhibitors – ATP luminescence, human non-small cell lung line, primary screen (AID 371);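 also: compound exposure lasted 72 h before the ATP read; 0% = untreated cell signal and 100% = no luminescence left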
Details: at 10 µM, stronger effect = higher value

Row | SMILES | growth inhibition
1 | N#Cc1nc(COc2ccc(Br)cc2)oc1NCCN1CCOCC1 | 13.4%
2 | N#CC1=C(SCC(=O)c2ccccc2)NC2=C(C(=O)CCC2)C1c1ccco1 (configuration not stated) | 69% (active)
3 | O=C(O)C1CSC(CCc2ccccc2)N1 (configuration not stated) | 5.85%
4 | Cc1[nH]nc(-c2ccc(O)cc2O)c1Oc1ccccc1 | 56.1% (active)
5 | O=C(O)CCCC(=O)N1CCN(C(c2ccccc2)c2ccccc2)CC1 | 0.62%
6 | Cc1ccc(C(=O)CSC2=C(C#N)C(c3ccco3)C3=C(CCCC3=O)N2)cc1 (configuration not stated) | 76.4% (active)
7 | CCOC(=O)C1=C(C)OC(N)=C(C#N)C1c1cc2ccccc2nc1N1CCCCC1 (configuration not stated) | 22.5%
8 | CCOc1ccc(-c2nnc3sc(-c4ccccc4OC)nn23)cc1 | -2.6%
9 | COc1cc(Cn2ccnc2)c(OC)cc1Cn1ccnc1 | 1%
10 | COc1ccc(OC)c(C2C(C#N)=C(N)Oc3cc(C)n(Cc4ccccn4)c(=O)c32)c1 (configuration not stated) | -2.3%
11 | COc1ccc2c(c1)[nH]c1c(=O)n(CC3CCCO3)cnc12 (configuration not stated) | 8.24%
12 | COc1ccc2c(c1OC)C(=O)O[C@@H]2[C@H]1c2c(cc3c(c2OC)OCO3)CCN1C | 28.5%
13 | CC(=O)Nc1n[nH]c(S(=O)(=O)Cc2ccc(Cl)cc2Cl)n1 | -13.6%
14 | CCOC(=O)c1c(C(F)(F)C(F)(F)C(F)(F)C(F)(F)F)n[nH]c1C | 91.1% (active)
15 | Cc1nccn1-c1cc(C(C)C)c(C#N)c2nc3ccccc3n12 | 2.71%
16 | CCCCc1ccc(NC(=O)CSC2=C(C#N)C(c3ccco3)C3=C(CCCC3=O)N2)cc1 (configuration not stated) | 57.6% (active)
17 | Cc1ccc(Cn2ncc3c(N4CCN(Cc5ccc(Cl)cc5)CC4)ncnc32)cc1 | 53.7% (active)
18 | Cn1c(N2CCN(c3ccccn3)CC2)nc2c1c(=O)n(Cc1ccc(Cl)cc1)c(=O)n2C | 50.6% (active)
19 | COc1cccc(-c2nnc3sc(C4CCCCC4)nn23)c1 | 73.3% (active)
20 | CCOC(=O)c1c(C)n(C)c2ccc(OC)c(NC(=O)CN3CCN(Cc4ccccc4)CC3)c12 | 12.1%
21 | COc1cccc(C(=O)OCCN(C)C(C)(C)C)c1 | 0.03%
22 | CN1CCN(C2=Nc3cc(Cl)ccc3Nc3ccccc32)CC1 | 26%
23 | Cc1cccn2c(=O)c3cc(C(=O)NCc4cccnc4)c(=N)n(C)c3nc12 | -1.19%
24 | O=C(c1ccco1)N1CCN(c2ncnc3c2[nH]c2ccccc23)CC1 | 25.7%
25 | C=C(C)CSC1=C(C#N)C(c2ccsc2)CC(=O)N1 (configuration not stated) | 11.7%

Row | SMILES | growth inhibition
26 | COc1ccc(C(=O)CCN2CCCCCC2)cc1 | 2.68%
27 | O=C(C1=C(O)C(=O)N(CCCN2CCOCC2)C1c1ccccn1)c1cccs1 (configuration not stated) | 1.45%
28 | COc1cccc(NC(=O)CC2SC(=Nc3ccccc3)NC2=O)c1 (configuration not stated) | 19.4%
29 | C=CCNc1nc(N2CCCCC2)c(C#N)c2c1CN(Cc1ccccc1)CC2 | 37.1%
30 | CSc1nc(Oc2ccc(=O)[nH]n2)nc(N(C)C)n1 | 2.49%
31 | CCN(CC)CCCN1C(=O)C(=O)/C(=C(/O)c2ccc(OC)cc2)C1c1ccco1 (configuration not stated) | 1.94%
32 | CC(C)Cc1nc(N2CCOCC2)c(C#N)c2c1CCC2 | 4.59%
33 | CN1CCN(Cc2c(O)ccc3c(-c4ccccc4)cc(=O)oc23)CC1 | 8.11%
34 | COc1cc2[nH]c3c(=O)n(CCN(C(C)C)C(C)C)cnc3c2cc1OC | 5.76%
35 | N#Cc1c(N2CCOCC2)nc(-c2ccco2)c2c1CCCC2 | 7.04%
36 | O=C1C2ON(c3ccccc3)C(c3ccncc3)C2C(=O)N1c1ccccc1 (configuration not stated) | -3.79%
37 | O=c1[nH]nc2n1CCCCC2 | 2.49%
38 | CCN(CC)c1ccc2cc(-c3nnc(-c4ccncc4)o3)c(=O)oc2c1 | 11.3%
39 | CCOc1ccc(-n2c3nc4ccccc4nc3c3c(=O)n(Cc4ccco4)cnc32)cc1 | 14.6%
40 | CC[C@H]1OC(=O)C[C@@H](O)[C@H](C)[C@@H](O[C@@H]2O[C@H](C)C[C@H](N(C)C)[C@H]2O)[C@@H](CC=O)C[C@@H](C)C(=O)C=C[C@]2(C)O[C@H]2[C@@H]1C | 24.4%
41 | C[C@]12CC[C@@H]3c4ccc(OS(=O)(=O)O)cc4CC[C@H]3[C@@H]1CCC2=O | -4%
42 | COc1ccc(NC(=O)CSC2=C(C#N)C(c3ccco3)C3=C(CCCC3=O)N2)c(OC)c1 (configuration not stated) | 10.5%
43 | Cc1nnc(N2CCOCC2)c2ccccc12 | -0.2%
44 | Cc1cc(C)n(-c2c(F)c(F)c(CN3CCCCC3)c(F)c2F)n1 | 9.57%
45 | CC1(C)NC(=O)N(CC(O)Cn2nnc3ccccc32)C1=O (configuration not stated) | 8.44%
46 | COc1ccccc1C(=O)NCC(=O)n1nc(C)cc1C | 4.23%
47 | Cc1ccccc1OCC(O)Cn1c(N2CCN(c3ccccc3)CC2)nc2c1c(=O)[nH]c(=O)n2C (configuration not stated) | 3.03%
48 | CCn1c(SCC(=O)Nc2ccccc2C(=O)OC)nnc1-c1ccc(N)cc1 | -4.2%
49 | Clc1ccc2[nH]c3c(NCCCN4CCOCC4)ncnc3c2c1 | 89.9% (active)
50 | COC(=O)c1ccccc1OCc1cccc(C)n1 | 6.89%

Row | SMILES | growth inhibition
51 | Cc1cc(C)cc(-n2c3nc4ccccc4nc3c3c(=O)n(Cc4ccco4)cnc32)c1 | 72.2% (active)
52 | CCCCSc1nc(O)c(C2OC(=O)c3c2ccc(OC)c3OC)c(=O)n1C (configuration not stated) | 4.34%
53 | CC(C)(C)c1cccc(/C=N/O)c1O | 84.1% (active)
54 | Cc1sc(-n2c(C)cc(/C=N/n3cnnc3)c2C)c(C#N)c1C | 19.6%
55 | COCCCNc1nc2c(c(=O)n(C)c(=O)n2C)n1Cc1cccc(OC)c1 | 33.1%
56 | Cn1c(NCc2ccccc2)nc2c1c(=O)n(Cc1ccc(Br)cc1)c(=O)n2C | 72.5% (active)
57 | CCCc1nc(N2CCCC2)c(C#N)c2c1CCCC2 | 20.2%
58 | COC(=O)/C(C#N)=C1/SC=C(C)N1c1ccccc1 | 4.54%
59 | N/C(=N\c1nc2ccccc2o1)NC(=O)c1ccccc1NC(=O)c1ccccc1 | 69.5% (active)
60 | COc1ccc(C2/C(=C(\O)c3ccc4c(c3)OCCO4)C(=O)C(=O)N2CCCN(C)C)cc1 (configuration not stated) | -19.3%
61 | CC(C)(C)NCC(=O)c1c[nH]c2ccccc12 | -2.93%
62 | CCOC(=O)CNC(=O)Nc1ccccc1C(=O)OC | -3.41%
63 | C/C(=N\O)C1(C)N(O)C(C)(C)C(c2ccco2)=[N+]1[O-] (configuration not stated) | 2.56%
64 | CCCCc1[nH]c(=O)c(C#N)c2c1CSC(C)(C)C2 | 7.58%
65 | CCCCn1c(O)c(C=NCCCN(C)C)c(=O)[nH]c1=O | -0.32%
66 | CCOC(=O)COc1nc(N(C)C)nc(N(C)C)n1 | -5.85%
67 | O=C(NC1CCCCC1)N1CCSC1=Nc1ccccc1 | 83.3% (active)
68 | CCOC(=O)CC(=O)CSc1nc(N)c(C#N)c(-c2ccc(Cl)cc2)c1C#N | 5.46%
69 | O=C1c2ccccc2C(=O)N1c1ncccn1 | 8.95%
70 | O=C(NCCCNCc1ccccc1)/C(=N\O)c1ccccc1 | 1.98%
71 | Nc1c(C(=O)NCC2CCCO2)c2nc3ccccc3nc2n1/N=C/c1ccncc1 (configuration not stated) | 2.51%
72 | Cc1nnc(NCc2n[nH]c(=O)c3ccccc23)c2ccccc12 | 69.7% (active)
73 | C[C@]12CC[C@@H]3c4ccc(O[C@@H]5O[C@H](C(=O)O)[C@@H](O)[C@H](O)[C@H]5O)cc4CC[C@H]3[C@@H]1C[C@@H](O)[C@@H]2O | -8.48%
74 | c1csc(-c2nn3c(C4CCCCC4)nnc3s2)c1 | 7.39%
75 | CC1(C)Cc2c(c(N3CCCCC3)[nH]c(=S)c2C#N)CS1 | 4.02%

Row | SMILES | growth inhibition
76 | CCOC(=O)N1CC=C2C(C#N)=C(N)C(C#N)(C#N)[C@H](c3cccs3)[C@H]2C1 | 8.61%
77 | Cc1nc2sc(C)c(C)c2c(=O)o1 | 3.93%
78 | COc1ccc(Nc2nnc(C)c3ccccc23)cc1C(N)=O | -0.95%
79 | c1cncc(Oc2cccc(Oc3cccnc3)c2)c1 | 20.7%
80 | c1ccc(N2CCN(c3nc(NCc4ccco4)c4ccccc4n3)CC2)cc1 | 90.4% (active)
81 | Nc1nnnn1/N=C/c1ccccn1 | 3.3%
82 | CN1CCN(CCCN2c3ccccc3Sc3ccc(Cl)cc32)CC1 | 0.16%
83 | CNCCC=C1c2ccccc2CCc2ccccc21 | 79.8% (active)
84 | COC(=O)C(NC(=O)c1ccccc1)(Nc1nc(C)cs1)C(F)(F)F (configuration not stated) | 4.51%
85 | CN=c1sc2ccccc2n1CC(O)COCc1ccco1 (configuration not stated) | -6.68%
86 | CN1CCCN(C(c2ccccc2)c2ccc(Cl)cc2)CC1 (configuration not stated) | 78.7% (active)
87 | CCc1cn([C@H]2C[C@H](O)[C@@H](CO)O2)c(=O)[nH]c1=O | 29.9%
88 | COCCNC(=O)c1c(N)n(/N=C/c2cccs2)c2nc3ccccc3nc12 | 6.53%
89 | CCCCOc1ccc(CN(C)c2ncnc(N)n2)cc1 | 51.9% (active)
90 | N#Cc1c(SCC(N)=O)nsc1SCc1ccc(Cl)cc1 | 23.5%
91 | Oc1c(Cl)cc(Cl)cc1Sc1cc(Cl)cc(Cl)c1O | 82.9% (active)
92 | CCC1=Nc2ccccc2NC2=C1C(=O)CCC2 | 1%
93 | CN(CCCCCC(=O)/C=N/O)Cc1ccccc1 | 1.07%
94 | Cc1nc2oc(C(=O)c3ccc(Br)cc3)c(N)c2c2c1COC(C)(C)C2 | 24.5%
95 | Nc1nnc(Cc2ccc(Cl)c(Cl)c2)s1 | 18.2%
96 | COc1cccc(/C(O)=C2/C(=O)C(=O)N(CCCN(C)C)C2c2cccc(Cl)c2)c1 (configuration not stated) | -2.1%
97 | C=COC(=O)CSc1nc(-c2cccs2)ccc1C#N | 5.33%
